# USP1-UAF1 inh = Inhibitors of USP1/UAF1: Primary Screen; recombinant USP1/UAF1, Ub-Rhodamine cleavage fluorescence; Potency, µM (series often up to 57.1 µM), for the others: top-dose activity change, negative = inhibition, actives largely listed as inhibitors; Ubiquitin carboxyl-terminal hydrolase 1 (Homo sapiens), O94782; 0.23% of 390,000 active; note: potency is the fitted concentration of half-maximal effect; nearly all actives have a fitted effect of over 60% in size
#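 USP1/UAF1 complex at 1 nM was preincubated with compound for 15 min at room temperature, then Ub-Rho substrate (150nM final) was added. Fluorescence (480/540 nm) was read kinetically, 6 reads every 60 seconds.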
# WRN inhibitor = qHTS for Inhibitors of WRN Helicase. WRN helicase unwinding, fluorescent forked duplex, kinetic. Potency, µM (highest dose often 114 µM), for the others: top-dose activity change, negative = inhibition, actives largely listed as inhibitors. 0.46% of 360,000 active. AID 651768, 2012; note: potency is the fitted concentration of half-maximal effect; nearly all actives have a fitted effect of over 55% in size
#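 Screening of the MLSMR collection measured strand separation of a quenched forked DNA duplex (100 nM) by 20 nM WRN with 2 mM ATP, all final. Compounds were preincubated with enzyme 15 min at room temperature.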
# PI5P4Ka inh = qHTS for Inhibitors of phosphatidylinositol 5-phosphate 4-kinase (PI5P4K); Phosphatidylinositol 5-phosphate 4-kinase type-2 alpha (Homo sapiens), P48426; PI5P4Kalpha enzyme, ADP-Glo luminescence, 60 min; hits give low values; max response, %; 1.2% of 330,000 active; AID 652105, 2013; active = max response of -50% or lower; inconclusive = between -30% and -50%; inactive = -30% or higher; note: value at the top dose of about 77 µM
#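 Compounds were pin-transferred onto PI5P4Kalpha and substrate in HEPES pH 7.4 buffer with EGTA, CHAPS and 5% DMSO. ATP (5 microM final) started the reaction, which ran 60 minutes at room temperature before ADP-Glo detection.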
# PLK1 PBD inh = qHTS for Inhibitors of PLK1-PDB (polo-like kinase 1 - polo-box domain): Primary Screen; Serine/threonine-protein kinase PLK1 (Homo sapiens), P53350; Plk1 PBD binding of FITC phosphopeptide, fluorescence polarization; Potency, µM, inactives show max response, negative = inhibition, hits mostly inhibitors; 2.8% of 360,000 active; note: potency is the fitted concentration of half-maximal effect; series mostly up to about 57 µM; nearly all actives have a fitted effect of over 65% in size
# USP2a block = qHTS Assay for Inhibitors of Ubiquitin-specific Protease USP2a Using CHOP2 as the Reporter | AID 463254, 2010 | USP2 core, Ub-CHOP2 coupled fluorogenic reporter, 485/531 | 0.01% of 330,000 active | Potency, µM (titrated, usually from 38.3 µM), inactives show at the top dose activity change, negative = inhibition, hits mostly inhibitors | Ubiquitin carboxyl-terminal hydrolase 2 (Homo sapiens), O75604;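 note: potency is the fitted concentration of half-maximal effect; plate controls were DMSO wells for no effect and full inhibition by NEM control for full effect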
#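 Cell-free coupled assay: 10nM USP2 core preincubated 30min RT with compound in Tris-HCl pH 8.0/CaCl2/CHAPS buffer, then 25nM Ub-CHOP2 and 25nM reporter substrate; fluorescence (Ex 485/Em 531) read after 60min RT, normalized to NEM inhibition, concentration-response curves fitted.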
# The depositor's hits bear a star; u = inconclusive; x = no result shown; [ ] = dose if it differs, or a comment. Sampled rows, rich in hits. Any-hit rate of the full collection: about 3.3%. Unless noted, calls come from the whole dose curve; as a rule, active = well fitted curve in the direction sought with a large enough effect; inconclusive = small, poorly fitted or top-dose-only effect, or another doubt; inactive = no such curve, though single readings can be large; an effect the other way counts as inactive or inconclusive. Unless noted, % is set by controls: 0 for no effect and ±100 for the full control effect.
SMILES,USP1-UAF1 inh,WRN inhibitor,PI5P4Ka inh,PLK1 PBD inh,USP2a block
O=C(CSc1nc2nc(-c3cccs3)cc(C(F)(F)F)c2c(=O)[nH]1)Nc1c(F)c(F)c(F)c(F)c1F,-17%,-9%[57.1 µM],-3,34µM*,-4%
COc1cccc(/C=N/NC(=O)CCn2nnc3ccccc32)c1,-19%,6%,0,7.5µM*,3%
COc1cc(NC(=S)NCCc2c[nH]c3ccccc23)c(OC)cc1Cl,-8%,-12%,5,1%,-1%
O=C(CSc1ccsc1[N+](=O)[O-])Nc1cc(F)ccc1F,-1%,u,-94*,u,5%
O=S(=O)(N/N=C/c1ccccc1F)c1ccccc1,5%,7%,u,15µM*,1%
C=CCn1c(-c2ccccc2)n[nH]c1=S,-11%,1%,-29,8.4µM*,-7%
O=C(Nc1ccc(F)c(Cl)c1)c1ccccc1,-33%,2%,-2,0%,0%
COC(=O)CC1c2cc(OC)c(OC)cc2CCN1C(=O)Nc1ccc(C)cc1Cl (stereo not given),-15%,x,x,x,x
COC(=O)c1ccc(NC(=O)CC2C(=O)N(c3ccccc3)C(=O)N2Cc2cccs2)cc1 (stereo not given),-18%,x,x,x,x
Cc1cccc(NC(=O)CNC(=O)COc2cc(F)ccc2[N+](=O)[O-])c1C,-27%,5%,-12,15µM*,12%
CC(=O)c1ccc(NC(=O)Cn2ncc3c(C)n(Cc4ccc(F)cc4)c(C)c3c2=O)cc1,-10%,x,x,x,x
O=C(CCn1nnc2ccccc21)Nc1nnc(COc2ccccc2F)s1,-21%,-2%,-6,-3%,1%
Cc1nnc(-c2cccc(Br)c2)c2cn(-c3ccccc3)nc12,-16%,2%,x,-2%,1%
Clc1ccccc1-c1nn2c(-c3ccncc3)nnc2s1,-8%,-7%,x,24µM*,3%
CCC(=O)Nc1cc(-c2cccc(C)c2)nn1-c1ccccc1,-10%,x,x,x,x
COc1ccc(-c2nc3scc(CCNS(=O)(=O)c4cccs4)n3n2)cc1,-29%,x,x,x,x
CCCCOc1ccc(C2OC34CCCCC3C(C#N)(C#N)C2(C#N)C(=N)O4)cc1 (stereo not given),u,u,-25,21µM*,13%
COc1ccc(OC)c(CNS(=O)(=O)c2c(C(=O)N3CCC(C)CC3)c(C)n(C)c2C)c1,-8%,x,x,x,x
CCOc1cc(/C=C2/C(=N)N3C(=NC2=O)SN=C3S(C)(=O)=O)ccc1OS(=O)(=O)c1ccccc1,-21%,-27%,-63*,15µM*,1%
COCC(=O)OCC(=O)Nc1cc(C(C)(C)C)nn1-c1ccccc1,-27%,-3%,0,-9%,1%
O=C1c2ccccc2C(=O)c2c1cccc2-n1nnc2ccccc21,-14%,-4%,0,-4%,9%
Cn1ccc(C(=O)Nc2sc3c(c2C(N)=O)CCCCC3)n1,-23%,-14%,-6,u,0%
CC1=Nc2ccccc2/C1=C/c1sc(=N)n(-c2nccs2)c1O,-3%,u,-70*,-24%,2%
CCN=c1scc(C)n1/N=C/c1ccc(O)c(O)c1O,-20%,22µM*,-51*,6.7µM*,-8%
N#CNc1nc(O)cc(=O)[nH]1,-8%,-35%,-78*,-11%,1%
COc1ccccc1N1CCN(S(=O)(=O)CCNC(=O)COc2ccc(C(C)C)cc2)CC1,-24%,x,x,x,x
C=C1c2cccc(O)c2C(=O)C2C(=O)[C@]3(O)C(=O)C(C(N)=O)C(=O)[C@@H](N(C)C)[C@@H]3[C@@H](O)[C@H]12 (stereo not given in full),u,u,-71*,u,7.1µM*
